Among the data in PubChem BioAssay (NCATS) are Potency values, retold here.

Inconclusive results are not listed. A call without a number means that no potency is given here. Active and inactive are the calls of the source. The call rests on the fitted dose curve; in most records, active means well fitted inhibition curve with a large enough effect; inconclusive means small, poorly fitted or top-dose-only effect, or effect the other way; inactive means flat fitted curve, though single readings scatter.
Potency means the concentration at half of the fitted maximal effect.

The nature of this test: qHTS for Inhibitors of Plasmodium falciparum (GB4) proliferation (AID 504315). Further: nearly all actives have a fitted effect of over 50% in size. To be noted: P. falciparum GB4 in erythrocytes, SYBR Green DNA, 72 h; series mostly up to 6.7 µM. From the text:
Plasmodium falciparum is a virulent malarial parasite that kills 1-2 million people worldwide each year. Malaria not only inflicts tremendous suffering and morbidity on the human population, but has dramatically influenced the course of civilization with profound sociological and economic implications (Shah, S. 2010). Transmitted by mosquitoes, the sporozoite form of the parasite enters the blood stream to infect hepatocytes, where they become merozoites that infect red blood cells (erythrocytes). Within erythrocytes, merozoites begin a […] cycle of growth and division, after which the parasite is released to infect new red blood cells. Gametocytes, which form within erythrocytes as well, circulate in the bloodstream and are ingested by the mosquito, thereby completing the life cycle (see CDC website). To profile malarial lines for differential chemical responses and to identify inhibitors of malarial growth, an assay that measures P. falciparum growth and replication within erythrocytes was employed. This assay uses a DNA binding fluorescent dye (SYBR Green) to detect parasite DNA following cell lysis. Because mature erythrocytes lack DNA, only Plasmodium-derived DNA is detected. The P. falciparum line cp250, derived from a malarial isolate from Cambodia, (Mu, J., et al. 2010) was added to the panel of lines, Dd2, HB3, 7G8 and GB4 in this study. Laboratory of Assay Development and Screening Technology [ADST] and NIH Chemical Genomics Center [NCGC] Boston University, Chemistry Department, Center for Chemical Methodology and Library Development [CMLD-BU] NIH National Institute of Allergy and Infectious Diseases [NIAID]
ADST Assay Protocol Summary: The 1536-well SYBR Green viability assay was based on the method of Bennett et al (2004) and described previously in 1536-well format (Yuan J., et al. 2009). For screening 3 ul culture medium was dispensed into 1536 well black clear bottom plates (Aurora Biotechnologies) using a Multidrop Combi (Thermo Fisher Scientific Inc.), 23 nL compounds in DMSO were added by a pin transfer (Cleveland, P.H. and Koutz, P.J, 2005) using a pin tool-based delivery system (Kalypsys), and 5 ul of erythrocytes infected with P. falciparum one of five lines (cp250, Dd2, HB3, 7G8 or GB4, 0.3% parasitemia, 2.5% hematocrit final concentration) were added. The plates were incubated at 37C in a humidified incubator in 5% CO2 for 72 h, and 2 ul lysis buffer (20 mM Tris HCl, 10 mM EDTA, 0.16% saponin, 1.6% triton X, 10X SYBR Green I (supplied as 10,000X final concentration by Invitrogen) was added to each well. The plates were mixed for 25 sec with gentle shaking and incubated overnight at room temperature in the dark. The following morning, fluorescence intensity at 485(14) nm excitation and 535(25) nm emission wavelengths was measured on an EnVision (Perkin Elmer) plate reader. Plate reads were normalized relative to the control inhibitor (0.29 uM artemisinin) and vehicle (DMSO) wells present on each plate and then corrected by an algorithm using vehicle-only control plates at the beginning and end of the compound plate stack. References Shah, S. (2010). The Fever: how malaria has ruled humankind for 500,000 years. New York, Sarah Crichton Books. CDC web site, http://www.cdc.gov/malaria/about/biology/index.html Mu, J., Myers, R.A., Jiang, H., Liu, S., Ricklefs, S., Waisberg, M., Chotivanich, K., Wilairatana, P., Krudsood, S., White, N.J., et Plasmodium falciparum genome-wide scans for positive selection, recombination hot spots and resistance to antimalarial drugs Nature Genetics 2010, 42, pp 268-271 Bennett TN, Paguio, M., Gligorijevic, B., Seudieu, C., Kosar, A. D., Davidson, E., and Roepe, P. D. Novel, rapid, and inexpensive cell-based quantification of antimalarial drug efficacy Antimicrobial Agents Chemother. 2004, 48(5): pp 1807-10 Yuan J, Johnson RL, Huang RL, Wichterman J, Jiang HY, Hayton K, Fidock DA, Wellems TE, Inglese J, Austin CP, Su XZ. […]
On the technique in general: Quantitative high-throughput screening tests each substance at several concentrations.
Regarding `C=CCN1c2ccccc2[C@]23C[C@@H](C(=O)OC)N(S(=O)(=O)c4cccs4)C2=NC(C(=O)OC)=C(C(=O)OC)[C@H]13`, the Potency entry was “inactive”. As to `CC[C@@H](C)CN1C(=O)N[C@@H](c2ccccc2)C(C(C)=O)=C1C`, the Potency result was “inactive”.

With `CCN(CC)CCCN1C=C2C(=O)C(C)(OC(=O)CCc3ccccc3)C(=O)C=C2C=C1c1ccc(C#N)cc1` (stereo not given), the Potency entry was “inactive”. The result for `COC(=O)C1=C(C(=O)OC)[C@@H]2N(C)c3ccccc3[C@@]23C[C@@H](C(=O)OC)N(S(=O)(=O)c2ccc4c(c2)OCCN4C)C3=N1` reads 2390 nM (active); that for `C=C(C(C)=O)C(O)c1ccc2ccccc2c1` (stereo not given), “inactive”; that for `C[C@H]1Cc2c(COc3ccccc3)nc3c(c2CO1)CN(C(=O)Cc1cccs1)CC3`, “inactive”. `CCCCC1=CC2=CC(=O)C(C)(OC(=O)CC)C(=O)C2=CN1CCc1ccc(Br)cc1` (stereo not given): the Potency entry was “inactive”. The result for `CCCCCC(=O)c1cc(CC(C(=O)OC)C(=O)OC)cc2cc(OC)c(OC)cc12` reads “inactive”; that for `CC(C)(C)N1C(=O)[C@@H]2[C@H]3[C@H](O)[C@H](O)CC(=NOCc4ccccc4)[C@H]3CC[C@H]2C1=O`, “inactive”; that for `C=CCN1c2ccccc2[C@]23C[C@@H](C(=O)OC)N(S(=O)(=O)CCCC)C2=NC(C(=O)OC)=C(C(=O)OC)[C@H]13`, “inactive”. For the compound `COC(=O)[C@@H](NC(=O)N1CCc2nc(-c3ccc(OC)cc3C)c3c(c2C1)CO[C@@H](c1ccccc1)C3)C(C)C`, the Potency was 1900 nM (active). The result for `COC(=O)CCC(=O)OC1(C)C(=O)C2=CN(Cc3ccco3)C(c3ccc(OC)cc3)=CC2=C(Br)C1=O` (stereo not given) reads “inactive”; that for `COC(=O)C1=C(C(=O)OC)[C@@H]2N(C)c3ccc(OC)cc3[C@@]23C[C@@H](C(=O)OC)N(S(=O)(=O)c2ccc(OC)cc2)C3=N1`, “inactive”; that for `CCOC(=O)CN1C(=O)N[C@@H](CCc2ccccc2)C(C(=O)OC)=C1C`, “inactive”. As for `COC(=O)CCCC1=CC2=C(c3ccccc3)C(=O)C(C)(OC(=O)C3CCCC3)C(=O)C2=CN1Cc1ccccc1` (stereo not given), the entry is “inactive”; as for `COc1ccc(O[C@H]2C=C[C@@H](c3ccccc3)O[C@H]2COC(=O)CCC(C)=NO[C@H](C)c2cn([C@H](CO)Cc3ccccc3)nn2)cc1`, “inactive”; as for `COC(=O)N1CCc2cc(OC)c(OC)cc2C1Cc1ccc(OC)cc1` (stereo not given), “inactive”.

As to `CCCCC1=CC2=CC(=O)C(C)(OC(=O)CC)C(=O)C2=CN1C1CCCC1` (stereo not given), the Potency result was “inactive”.

Turning to `CCCCC1=CC2=CC(=O)C(C)(OC(=O)CC)C(=O)C2=CN1c1ccncc1` (stereo not given), the Potency entry is “inactive”. For the compound `COC(=O)C1=C(C(=O)OC)[C@@H]2N(Cc3ccccc3)c3ccccc3[C@@]23CCC(=O)N(CC2CCCCC2)C3=N1`, the Potency entry is “inactive”. The result for `O=C(NS(=O)(=O)c1ccc(F)cc1)O[C@@H]1C(=O)c2cc(Br)ccc2O[C@H]1c1ccc2c(c1)OCO2` reads “inactive”; that for `COC(=O)c1ccccc1S(=O)(=O)N1CCc2nc(COc3ccccc3)c3c(c2C1)CO[C@@H](C)C3`, “inactive”. As for `COC(=O)C(C(=O)OC)[C@@H]1c2ccccc2[C@H]2C(=C[C@@H](C)[C@H]3C(=O)N(c4ccccc4)C(=O)[C@H]32)N1C(=O)OC`, the entry is “inactive”; as for `C=CCN1c2ccccc2[C@]23C[C@@H](C(=O)OC)N=C2NC(C(=O)OC)=C(C(=O)OC)[C@H]13`, “inactive”; as for `COc1ccc(CN2C=C3C(=O)C(C)(OC(=O)CCc4ccccc4)C(=O)C=C3C=C2c2ccc(C#N)cc2)cc1` (stereo not given), “inactive”. As for `CCCCC1=CC2=CC(=O)C(C)(OC(=O)CC)C(=O)C2=CN1CCCN(CC)CC` (stereo not given), the entry is “inactive”; as for `COC/C=C/C1=CC2=CC(=O)C(C)(OC(=O)c3cnc4ccccc4n3)C(=O)C2=CN1Cc1ccco1` (stereo not given), “inactive”. As to `CC#CCN1c2ccccc2[C@]23C[C@@H](C(=O)OC)N(C(C)=O)C2=NC(C(=O)OC)=C(C(=O)OC)[C@H]13`, the Potency result is “inactive”. `COC(=O)C1=C(C(=O)OC)[C@@H]2Nc3ccccc3[C@@]23C[C@@H](C(=O)OC)N(C(=O)c2ccc(Br)cc2)C3=N1`: the Potency entry was “inactive”. As for `COCCN1C(=O)N[C@@H](c2cccc(F)c2)C(C(=O)OC)=C1C`, the Potency result was “inactive”. As for `CCOC(=O)N1C2=NC(C(=O)OC)=C(C(=O)OC)[C@@H]3N(C)c4ccc(OC)cc4[C@]23C[C@H]1C(=O)OC`, the entry is “inactive”.

Take `CCOC(=O)CN1C(=O)N[C@@H](c2cccc(C(F)(F)F)c2)C(C(=O)OC)=C1C`: the Potency result was “inactive”.

For the compound `CCCCc1nc2c(c3c1C[C@H](C)OC3)CN(S(=O)(=O)c1ccc(Cl)c3nonc13)CC2`, the Potency entry was “inactive”. Regarding `COC(=O)C1=C(C)N(Cc2ccco2)C(=O)N[C@@H]1c1ccco1`, the Potency entry was “inactive”. As for `CC1(OC(=O)C2CCCC2)C(=O)C=C2C=C(c3ccsc3)N(c3ccc(CO)cc3)C=C2C1=O` (stereo not given), the entry is “inactive”.

In the case of `C=CCOC(=O)N[C@H](C(C(=O)OC)=C(C)NCc1ccccc1)c1ccc(C)cc1`, the Potency result was “inactive”. As for `COC(=O)C1=C(C(=O)OC)[C@@H]2N(C)c3ccccc3[C@@]23C[C@@H](C(=O)OC)N(S(=O)(=O)c2c(C)noc2C)C3=N1`, the entry is “inactive”. The result for `C=C(C(C)=O)C(O)c1cccs1` (stereo not given) reads “inactive”; that for `CCCCc1nc2c(c3c1C[C@H](C)OC3)CN(C(=O)NCCCC(=O)OCC)CC2`, “inactive”; that for `CCCCC1=CC2=C(c3ccco3)C(=O)C(C)(OC(=O)c3ccc(OC)cc3)C(=O)C2=CN1C1CCCC1` (stereo not given), “inactive”.
